Hits are enriched below; roughly 28% of the tested compounds scored in any of these assays.
CYP2C19 act: human CYP2C19 activators, primary screen, biochemical, luminescence; Cytochrome P450 2C19 (Homo sapiens), P33261; recombinant CYP2C19, luciferin-H EGE luminescence; stronger effect = higher value; 0 = fully inhibited enzyme, 1 = untreated enzyme; activation factor at 5 µM; 96,000 tested, under 10 active; AID 1025, 2008;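 active means activation factor of at least 2 at 5 µM in the primary screen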
Pyk2 oligo antag: antagonists of Pyk2 self-association, primary screen, Q293 cells, FERM NanoBiT luminescence, HTS; Protein-tyrosine kinase 2-beta (Homo sapiens), Q14289; stronger effect = lower value; z-score (the deposit names both 25 µM and 10 µM); actives 0.83% (n = 99,000); AID 1347419, 2020;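 active means Z-score of -3 or lower, scaled per plate to the spread of control and sample wells; inactive means z-score above -3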;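 further: negative z-score means lost luminescence so less FERM oligomerization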
CYP2C9 activ: human CYP2C9 activators, primary screen, biochemical, luminescence; Cytochrome P450 2C9 (Homo sapiens), P11712; recombinant CYP2C9, luciferin-H conversion; stronger effect = higher value; factor 1 = untreated enzyme, 0 = blocked; activation factor at 5 µM; actives 1.4% (n = 96,000); AID 1024, 2008;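 active means activation factor of 2 or more for CYP2C9 at a 5 µM dose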
CYP2C19 inhib: blockers of cytochrome P450 2C19 activity – biochemical, luminescence, ADME assay, primary screen; P33261; CYP2C19 Supersomes, luciferin-H EGE luminescence, 30 min; inhibition, % at 5 µM; actives 21% (n = 96,000); AID 778, 2007;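 active means CYP2C19 inhibition above a set limit at 5 µM in the primary screen, cut at about 50% in these data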
CYP2C9 inhib: blockers of cytochrome P450 2C9 activity – biochemical, luminescence, ADME assay, primary screen; P11712; CYP2C9 Supersomes, luciferin-H conversion; inhibition, % at 5 µM; actives 20% (n = 96,000); AID 777, 2007;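 active means blocking of liver enzyme CYP2C9 beyond about 50% at 5 µM, limit read from the data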
Large screens that a line does not name were inactive.

Cc1ccc(S(=O)(=O)N2CCN(C(=O)CN3CCCCC3)C2)cc1	none
Cc1ccc(C(C(=O)NC(C)(C)C)N(C(=O)c2csnn2)C2CC2)cc1 (stereo not drawn)	none (no result: CYP2C19 act, CYP2C9 activ, CYP2C19 inhib, CYP2C9 inhib)
COc1ccc(N(CC(=O)Nc2ccc3c(c2)OCCO3)S(C)(=O)=O)c(OC)c1	CYP2C9 inhib 84
COc1cc(OC)cc(-c2cc(N)n(S(=O)(=O)Cc3ccccc3)n2)c1	CYP2C9 inhib 87.3 (no result: Pyk2 oligo antag)
O=C(Nc1ccc(OCc2ccccc2)cc1)c1cccnc1	none
CS(=O)(=O)N1CCc2cc(-c3csc(NC(=O)Cc4ccccc4)n3)ccc21	none (no result: CYP2C19 act, CYP2C9 activ, CYP2C19 inhib, CYP2C9 inhib)
CCCCc1cc(=O)oc2cc(OCC(=O)N3CCc4ccccc43)ccc12	none
CCN(Cc1nc2cc(OC)c(OC)cc2c(=O)[nH]1)C(=O)c1ccc(S(=O)(=O)N(C)C)cc1	CYP2C9 inhib 54.2
CCc1ccc(NS(=O)(=O)c2ccc(OC)c(C)c2)cc1	Pyk2 oligo antag -3.3, CYP2C19 inhib 78, CYP2C9 inhib 80
Cc1ccc([N+](=O)[O-])cc1NC(=O)CN1CCC(C)CC1	none
CC(CN1CCN(c2ccccc2)CC1)c1ccccc1 (stereo not drawn)	none
COC(=O)CSc1nnc(-c2ccc(NS(=O)(=O)c3ccccc3)cc2)o1	CYP2C9 inhib 94.2
CC(C)CN(CC(C)C)C(=O)CC(=O)NC(=O)c1ccc(Cl)cc1	none
Clc1ccc(Cc2noc(-c3cccs3)n2)cc1	none
CN(C)CCn1c(C(=O)Nc2ccccc2)cc2ccccc21	none
COc1ccc(Cl)cc1NC(=O)N1CCN(C2CCCCC2)CC1	CYP2C19 inhib 83
COc1ccc(Cn2nnnc2CN(Cc2cc3cccc(C)c3[nH]c2=O)C2CCCC2)cc1	CYP2C9 inhib 61
O=S(=O)(N/N=C1\CC(c2ccccc2)Oc2ccccc21)c1ccccc1 (stereo not drawn)	none
COc1ccc(OCCC(=O)OCc2c(C)noc2C)cc1	none
CCCOc1ccc2oc(=O)c3c(c2c1)CCCN3C(=O)CN1CCN(c2ncccn2)CC1	CYP2C19 inhib 63, CYP2C9 inhib 65
Cn1cnc(S(=O)(=O)NCc2cccs2)c1	none (no result: CYP2C19 act, CYP2C9 activ, CYP2C19 inhib, CYP2C9 inhib)
Cc1cc2c(cc1C)NC(c1nc3ccccc3[nH]1)C1=C(CC(C)(C)CC1=O)N2 (stereo not drawn)	none
COCCNc1oc(-c2ccc(C)cc2)nc1C#N	CYP2C19 inhib 86, CYP2C9 inhib 86
COc1ccc(CCN(C(=O)C(F)(F)F)C(C(=O)NC2CCCC2)c2cccs2)cc1OC (stereo not drawn)	CYP2C19 inhib 85, CYP2C9 inhib 88
O=C(c1ccncc1)N1CCN(c2cccc(C(F)(F)F)c2)CC1	CYP2C19 inhib 100, CYP2C9 inhib 92
CCOc1ccc(CN2C(=O)c3ccccc3C2C(=O)NCc2cccnc2)cc1 (stereo not drawn)	none
O=C(O)C1C2C=CC(C2)C1C(=O)Nc1ccc(C(=O)N2CCCCC2)cc1 (stereo not drawn)	none
COc1ccc(C(=O)N2CCCC(C(=O)N3CCCCCC3)C2)cc1 (stereo not drawn)	none
N#Cc1c(N)nc2c3c(sc(=N)c2c1N)NC(=O)CC3c1ccccc1 (stereo not drawn)	CYP2C19 inhib 73
Cc1[nH]c2ccccc2c1C(=O)CN1CCSCC1	CYP2C19 inhib 77
Cc1ccc2nc(SCC(=O)c3cc(C)n(C)c3C)[nH]c2c1	CYP2C9 inhib 57
Cc1nn(C(C)C(=O)O)c2ccccc12 (stereo not drawn)	none
O=C(c1cn(-c2ccccc2)nc1-c1cccs1)N1CCN(c2ccc(F)cc2)CC1	CYP2C19 inhib 83.9, CYP2C9 inhib 73.9
O=C(CN(C(=O)c1ccc(Cl)cc1Cl)N1C(=O)C2C3C=CC(C3)C2C1=O)c1ccc(F)cc1 (stereo not drawn)	none (no result: CYP2C19 act, CYP2C9 activ, CYP2C19 inhib, CYP2C9 inhib)
CC1=NN(c2ccccc2)C(=O)/C1=C/c1cc2cc(C)ccc2nc1N1CCCCC1	CYP2C19 inhib 66.7, CYP2C9 inhib 81.4 (no result: Pyk2 oligo antag)
O=C(Oc1ccc(-c2cnc3ccccc3n2)cc1)c1ccc(Cl)c([N+](=O)[O-])c1	none
Cc1sc2nc(CN(Cc3cccs3)C(=O)NC3CCCCC3)[nH]c(=O)c2c1C	CYP2C19 inhib 97, CYP2C9 inhib 96
COc1ccc(-c2nc(CS(=O)CC(=O)NCc3ccc(Cl)cc3)c(C)o2)cc1 (stereo not drawn)	CYP2C19 inhib 80, CYP2C9 inhib 79 (no result: Pyk2 oligo antag)
COc1ccc(OCCN2C(=O)NC(C)(c3ccc(C)cc3)C2=O)cc1 (stereo not drawn)	none (no result: CYP2C19 act, CYP2C9 activ, CYP2C19 inhib, CYP2C9 inhib)
c1coc(Cn2c(-c3ccco3)nc3ccccc32)c1	none
O=C(CC(C(=O)N1CCc2ccccc21)n1ccnc1)NCc1cccnc1 (stereo not drawn)	none (no result: CYP2C19 act, CYP2C9 activ, CYP2C19 inhib, CYP2C9 inhib)
O=C(C1CC1)N1CCN=C1SCc1cccc(C(F)(F)F)c1	CYP2C19 inhib 95, CYP2C9 inhib 70
CC(C)C(=O)NC(Nc1ccccc1F)C(Cl)(Cl)Cl (stereo not drawn)	CYP2C19 inhib 54, CYP2C9 inhib 59
CCOc1ccc(C2C(C#N)=C(N)Oc3cc(C)n(CCN(C)C)c(=O)c32)cc1OCC (stereo not drawn)	none
C/C(=N/OC(=O)c1c(F)cccc1F)c1nccs1	none
COC(=O)c1ccc(-n2nnnc2SCc2nn[nH]n2)cc1	none
S=C(Nc1cccc2ccccc12)N1CCN(c2ncccn2)CC1	CYP2C19 inhib 58.3
O=c1c(Sc2ccccc2)c(C(F)(F)F)[nH]n1-c1ccccc1	CYP2C9 inhib 97
CCC(C)Nc1nc(OC)nc(N(C)C#N)n1 (stereo not drawn)	none
Fc1ccccc1CSc1nc2ncccc2[nH]1	CYP2C19 inhib 66
CCN(CC)S(=O)(=O)c1ccc(Oc2cccc(C(C)=O)c2)nc1	CYP2C19 inhib 50.6
CCOC(=O)c1ccc(NC(=S)NC2CC(C)(C)NC(C)(C)C2)cc1	none
CCOC(=O)C1CCN(S(=O)(=O)c2ccc(OC)c(OC)c2)CC1	none
O=C(CCn1c(=O)sc2ccccc21)NCc1ccccc1	CYP2C19 inhib 80 (no result: Pyk2 oligo antag)
CCOC(=O)C1CCCN(S(=O)(=O)c2ccc(OC)cc2)C1 (stereo not drawn)	CYP2C9 activ 2.4, CYP2C19 inhib 96.4
Cc1cccc(C(=O)NC(NCc2ccco2)C(Cl)(Cl)Cl)c1 (stereo not drawn)	CYP2C9 inhib 58
COc1ccc(N(CC(=O)Nc2ccc3c(c2)OCO3)S(C)(=O)=O)c(OC)c1	CYP2C9 inhib 69
COc1ccccc1C1C(C(=O)c2cc3ccccc3o2)=C(O)C(=O)N1CCN1CCOCC1 (stereo not drawn)	none
Cc1csc(SCC(=O)Nc2sc3c(c2C#N)CCC3)n1	CYP2C9 inhib 69.3
Cc1cc(NC(=O)CSc2nc3cc(Cl)ccc3s2)no1	none
Cn1c(SCC(=O)NCCNC(=O)CSc2nnc(C(F)(F)F)n2C)nnc1C(F)(F)F	none
O=C(CN1C(=O)COCC1=O)N1CCOCC1	none
COc1ccc(CNC(=O)c2noc3c2CCCCC3)cc1	none
CC(C)NC(=O)c1ccc(COCC(F)(F)C(F)F)cc1	CYP2C19 inhib 83.5
